“And” between values parts separate entries of the source, which are not always exact repeats. Equal entries are not always repeated. Records with an inconclusive call do not appear. A structure can be active in one record and inactive in another. The source made the active and inactive calls. How the source made its calls: active means hit-call score of the fitted dose curve at least 0.9, where 1 is the maximum; inconclusive means response in the unintended direction; inactive means score below 0.9.

The values that follow come from PubChem BioAssay (EPA / NIEHS).

A short description of this assay: CCTE_Shafer_MEA_dev_active_electrodes_number: CCTE's Neural Network Formation Assay for Number of Active Electrodes, Shafer Lab (AID 2284040).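 On AC50: potency for loss of active electrodes versus DMSO so lower counts are hits.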 As to the method:
CCTE_Shafer_MEA_dev assay is conducted using Axion Biosystems 48 well microelectrode array (MEA) plates and Maestro recording system. Each well of the MEA plate contains a grid of 16 microelectrodes embedded in the culture surface. Electrically active cells, such as neurons, can be cultured over the electrodes, and electrical activity in these cells can be recorded extracellularly. The spontaneous firing of neurons is captured from each electrode on a microsecond timescale providing both temporally and spatially precise data. […] The CCTE_Shafer_MEA_dev assay uses primary cultures of rat cortical neurons. Recordings are made on days post-plating 5, 7, 9 and 12. As these cultures mature over time, neural networks develop functional activity and form cohesive networks in which electrical activity can be highly coordinated. CCTE_Shafer_MEA_dev_active_electrodes_number is 1 of 19 assay components of the CCTE_Shafer_MEA_dev assay. It measures the number of electrodes in a well with a mean firing rate of at least 5 spikes (action potential firings) per minute during a recording in a microelectrode array (MEA) using Axion Biosystems Maestro 768 channel amplifier with the AxIS adaptive spike detector. To collapse across multiple recordings made on days post-plating 5, 7, 9 and 12, the trapezoidal area-under-the-curve of the component is calculated.Data from the assay component CCTE_Shafer_MEA_dev_active_electrodes_number was analyzed into 1 assay endpoint. This assay endpoint, CCTE_Shafer_MEA_dev_active_electrodes_number, was analyzed in the negative analysis fitting direction relative to DMSO as the negative control and baseline of activity. Using a type of functional reporter, gain or loss-of-signal activity can be used to understand electrical activity.
On the day prior to culture, each well was coated thoroughly with 150 uL of 0.05% polyethyleneimine (PEI, Sigma Cat P3143) in 50 mM HEPES (Sigma Cat H7523) at a pH of 8. The plate was incubated at 37C for one hour. PEI was rinsed out with 500 uL of sterile water three times. Plates were stored at 4C until the day of culture. This culture was plated at a seeding density of 1.5 x 10^5 cells/well on a 48-well MEA plate, prepared as described above. Cells were administered via a 25 uL media/laminin ([…]; Sigma Cat L2020-1MG) drop directly onto the microelectrode array, as adding the cells with the laminin results in better attachment than pre-coating with laminin. After 2 hours, an additional 475 uL of cortical media was added and the cells returned to the incubator. Exposure starts at day 0 of plating and is continued over twelve days of network development until the experiment is terminated. Cells are fed with fresh medium on DIV 5 and 9, following the recordings on those days. The entire volume of media in the well is exchanged and any vehicle or compound treatment is renewed. Complete details are found in OP-NHEERL/ISTD/SBB/TJS/2015-03-r0 (available on request, email shafer.tim@epa.gov). Measurement of the electrical activity is non-invasive, and recordings can be made from the same plate over multiple different days of the culture. In cortical neurons, this allows for the measurement of extracellular action potentials over the period during which networks form in the MEA plate.
As for `CC(C)N(C(=O)COc1nnc(C(F)(F)F)s1)c1ccc(F)cc1`, the compound was called inactive.

Consider `CNC(=O)CSP(=S)(OC)OC`, for which the AC50 (as a rule, the concentration giving half of the maximal activity seen) was 77.4 µM (active) and 18.9 µM (active).

Take `CC[C@H](C)[C@H]1O[C@]2(C=C[C@@H]1C)C[C@@H]1C[C@@H](C/C=C(\C)[C@@H](O[C@H]3C[C@H](OC)[C@@H](O[C@H]4C[C@H](OC)[C@@H](O)[C@H](C)O4)[C@H](C)O3)[C@@H](C)/C=C/C=C3\CO[C@@H]4[C@H](O)C(C)=C[C@@H](C(=O)O1)[C@]34O)O2` (tested in a mixture with another compound): the AC50 is 3.93 nM (active) and 1.65 nM (active).

Consider `CCC(C)(C)C(=O)OC1=C(c2ccc(Cl)cc2Cl)C(=O)OC12CCCCC2`, for which the outcome was inactive.

In the case of `O=[N+]([O-])/N=C1\NCCN1Cc1ccc(Cl)nc1`, the compound was classed as inactive.

As to `O=S(=O)(O)C(F)(F)C(F)(F)C(F)(F)C(F)(F)C(F)(F)C(F)(F)C(F)(F)C(F)(F)F`, the compound was classed as inactive and the AC50 is 50 µM (active).

For the compound `O=C(O)COc1ccc(Cl)cc1Cl`, the AC50 is 50 µM (active).

Consider `CC1(c2ccc(Oc3ccccc3)cc2)OC(=O)N(Nc2ccccc2)C1=O` (stereo not drawn), for which the AC50 is 4.84 µM (active).

As to `O=C(O)C(F)(F)C(F)(F)C(F)(F)C(F)(F)C(F)(F)C(F)(F)C(F)(F)F`, the AC50 is 14.1 µM (active) and the call was inactive.

As for `CC1(C)C(C=C(Cl)Cl)C1C(=O)OC(C#N)c1ccc(F)c(Oc2ccccc2)c1` (stereo not drawn), the AC50 was 10 µM (active) and 26.4 µM (active) and 10.4 µM (active).

`COP(=S)(OC)Oc1ccc([N+](=O)[O-])cc1`: the AC50 is 20.2 µM (active).

On to `COP(=O)(OC)OC=C(Cl)Cl`, for which the outcome was inactive and the AC50 is 5.4 µM (active).

Turning to `ClC1C(Cl)C(Cl)C(Cl)C(Cl)C1Cl` (stereo not drawn), the compound was called inactive.

Turning to `Oc1cc(Cl)ccc1Oc1ccc(Cl)cc1Cl`, the AC50 is 9.79 µM (active).

On to `O=S1OCC2C(CO1)C1(Cl)C(Cl)=C(Cl)C2(Cl)C1(Cl)Cl` (stereo not drawn), for which the AC50 is 8.87 µM (active).
